The structures appear in SMILES notation. Compounds without any hit were thinned out: in the full panel of roughly 83,000, 20% have a hit.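 Treatment: one concentration, 48 hours, 96-well format. Scoring: percent growth, with anything below 10 considered active.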 Values without a mark were called inactive. The source made the active and inactive calls.

Experimental findings from PubChem BioAssay (NCI) are described below.

Common to all, as to experiment: NCI-60 one-dose screen, 48 h (100 = growth as untreated, 0 = no growth, -100 = all killed)
Holding throughout (conditions): 10 µM unless noted

Test [1] concerns NCI-H23 lung.
Test [2] concerns NCI-H226 lung.
Test [3] relates to NCI-H322M lung.
Test [4] concerns HOP-62 NSCLC.
The subject of test [5] is NCI-H460 lung.
Test [6] has as its system HOP-92 NSCLC.
The test system of test [7] is NCI-H522 lung.
Test [8] deals with A549/ATCC NSCLC.
Test [9] has as its system 786-0 renal.
For test [10], the system named is COLO 205 colon.

As for `O=[N+]([O-])c1cccc(-c2nc3sccn3c2-c2ccnc(NCCCNS(=O)(=O)c3ccc(C(F)(F)F)cc3)n2)c1`, the growth in test [1] is 29.7%; in [2], 23.8%; in [3], 63.1%; in [4], 50%; in test [5], 40.2%; in test [6] it was 53%. The growth in test [7] was 20.8%; in [8], 31.3%; in test [9], 51.8%; in test [10], 24.7%.
Take `COc1cc(NC(N)=NCCC(C)(C)Oc2ccc(C(F)(F)F)cc2)ncc1C#N`: the growth was 1.1% (active) in [1]; 60.3% in [2]; 20.5% in test [3]; 31% in [4]; -79.3% (active) in [5]; -10.6% (active) in test [6]. Besides, the growth in [7] was -83.7% (active); in test [8] it was -42.6% (active); in test [9] it was 7.56% (active); in test [10] it was -87.8% (active).
For `CN(CCCCCl)P(=O)(OCc1ccc([N+](=O)[O-])o1)C(F)(F)C[C@H](NC(=O)CNC(=O)c1ccc(N=[N+]=[N-])cc1)C(=O)NCCc1ccc(O)cc1` (stereo not given in full), the growth was 99.4% in [1]; 105% in test [2]; 93.8% in test [3]; 118% in [4]; 105% in test [5]; 108% in test [6]. Moreover, the growth in test [7] is -66.9% (active); in test [8] it was 99%; in test [9], 109%; in [10], 36.9%.
Take `COc1ccc(C2C=C(c3ccc(OC)c(OC)c3)N=C3SC=C(C)N32)c(Br)c1` (stereo not given): the growth in test [1] is 99.2%; in test [2], 99.2%; in test [3], 95.8%; in [4], 108%; in test [5], 105%; in test [6] it was 156%. Moreover, the growth in [7] is 96.7%; in test [8] it was 103%; in [9], 111%; in [10] it was 108%.
With `COc1ccc2[nH]c(C(=O)OCc3ccc4c(Cl)cc(Cl)c(O)c4n3)cc2c1`, the growth in test [1] is -23.9% (active); in test [2] it was -59% (active); in test [3], 54.3%; in test [4] it was 28.2%; in test [5], -35.2% (active); in test [6] it was -78.6% (active). The growth in test [7] is -76.8% (active); in test [8], 5.45% (active); in test [9] it was -83.1% (active); in [10], -75% (active).
Take `CCCOC(=O)n1cccc1`: the growth is 99% in [1]; 104% in test [2]; 135% in test [3]; 94.3% in [4]; 110% in test [5]; 97% in test [6]. Also, the growth in test [7] is 112%; in test [8], 96.8%; in test [9] it was 98.5%; in test [10], 107%.
As to `COc1cccc(/C=C2\Oc3cc(OCCCN4CCCC4)ccc3C2=O)c1OC`, the growth was 96.8% in [1]; 86% in [2]; 92.8% in test [3]; 97.7% in test [4]; 96.2% in [5]; 91.2% in [6]. The growth in [7] was 91.5%; in [8] it was 97.2%; in [9] it was 98.5%; in [10], 105%.
As to `CN(C)CCCC(C#N)c1ccccc1` (stereo not given), the growth in [1] was 103%; in [2] it was 107%; in [3] it was 115%; in test [4], 103%; in test [5], 116%; in test [6] it was 105%. Further, the growth is 119% in test [7], 105% in [8], 97.9% in [9] and 119% in test [10].
As to `Cc1nn(-c2ccc(Cl)cc2)c2ncnc(N/N=C/c3cccc([N+](=O)[O-])c3)c12`, the growth in test [1] is 94.3%; in test [2], 104%; in [3], 96.4%; in test [4] it was 107%; in [5], 77.8%; in test [6], 20.4%. Also, the growth in test [7] was 103%; in [8], 104%; in test [9] it was 96.4%; in test [10] it was 95.3%.
For `COc1ccc(N=Cc2c(O)ccc3c2oc2cc(Cl)c(O)c(Cl)c23)cc1`, the growth is 93.7% in [1]; 101% in test [2]; 122% in test [3]; 95% in [4]; 99.8% in [5]; 88.8% in [6]. Moreover, the growth in test [7] is 68.1%; in test [8] it was 95.5%; in test [9], 88.8%; in test [10], 131%.
Regarding `COc1ccc(-c2nc(/C=N/Nc3cc(C)nc4ccc(Cl)cc34)c(C)o2)cc1`, the growth in test [1] was 42.1%; in [2], 75.6%; in [3] it was -92.5% (active); in test [4], 83.2%; in test [5], -89.2% (active); in test [6] it was -84.8% (active). The growth in test [7] was -85.2% (active); in [8] it was -91.6% (active); in [9], -87.5% (active); in test [10], -72.8% (active).
Take `O=[N+]([O-])c1cccc(-c2nc3sccn3c2-c2ccnc(NCCCNS(=O)(=O)c3ccc(Cl)cc3)n2)c1`: the growth was 42.8% in test [1]; 44.2% in [2]; 78.5% in test [3]; 84% in [4]; 57.4% in test [5]; 67.2% in [6]. In addition, the growth in [7] was 28.4%; in test [8] it was 43.1%; in test [9], 78.7%; in [10], 49.2%.
Take `COc1cc2c(cc1OCCCN1CCN(CCCn3c4ccccc4c4ccccc43)CC1)N=C[C@@H]1CCCN1C2=O`: the growth in test [1] was -30.6% (active); in test [2], -80.4% (active); in test [3], -65.5% (active); in test [4] it was -66% (active); in test [5], -96.9% (active); in [6], -80.5% (active). Also, the growth is -26.6% (active) in test [7], -37.5% (active) in test [8], -70.3% (active) in [9] and -98.8% (active) in test [10].
